Consider 59 molecules from PubChem BioAssay AID504467 (National Center for Advancing Translational Sciences (NCATS), 2011).

The whole screen tested about 330,000 compounds, of which about 7,700 (2.3%) were called active. A call without a number means that no potency is given here. Not shown: some 26% with an inconclusive outcome. Calls come from the whole dose curve; as a rule, active = well fitted inhibition curve with a large enough effect; inconclusive = small, poorly fitted or top-dose-only effect, or effect the other way; inactive = flat fitted curve, though single readings scatter. For the sample, actives were picked, then their nearest neighbours and some compounds at random.
Potency is the fitted concentration of half-maximal effect.

The nature of this assay: qHTS screen for small molecules that inhibit ELG1-dependent DNA repair in human embryonic kidney (HEK293T) cells expressing luciferase-tagged ELG1. Note: nearly all actives have a fitted effect of over 55% in size. To be noted: HEK293T ELG1-luciferase reporter, luminescence, 16 h, DNA damage induced by 5-fluorouridine; series mostly up to 46.1 µM. The gist of the method:
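In this reporter screen, reduction of luminescence relative to DMSO vehicle indicated activity. Compounds and 5-fluorouridine were added together to 2,000 cells per well, incubated for 16 hr at 37 °C, then developed with ONE-Glo.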
Take `CC1(c2ccccc2)NC(=O)N(CC(=O)N2CC(=O)Nc3ccccc32)C1=O` (centres undefined): the Potency entry was “inactive”. On to `CS(=O)(=O)c1ccc2nc(NC(=O)C3CCCCC3)sc2c1`, for which the Potency is 3.66 µM (active). As for `CC1(C)Cc2cccc(OCC(=O)NCc3ccccc3)c2O1`, the entry is “inactive”. The same measure for `COc1ccc(CN(C)C(=O)c2cc(-c3ccc(C)cc3C)nc3ccccc23)c(OC)c1OC`: 8.2 µM (active). `O=C(O)C(NS(=O)(=O)c1cccc2nsnc12)c1ccccc1` (centres undefined): the Potency entry was “inactive”. As for `CCN(c1ccccc1)S(=O)(=O)c1ccc(C(=O)Nc2nccs2)cc1`, the entry is “inactive”; as for `COc1ccc(C(=O)OCC(=O)c2cc(C)n(CC3CCCO3)c2C)cc1[N+](=O)[O-]` (centres undefined), “inactive”. As for `CN(C)C1=NC[C@H](Cc2ccccc2)N1CCc1ccc(F)cc1`, the entry is “inactive”.

As to `COc1ccccc1S(=O)(=O)NCc1ccc(C(=O)N(C)Cc2ccc(F)cc2)cc1`, the Potency result is “inactive”. The same measure for `Cc1ccccc1Nc1nc(N)nc(COC(=O)CCC(=O)c2ccc(F)cc2)n1`: “inactive”; for `COCCOC(=O)c1[nH]c2c(c1C)C(=O)CC(c1ccc(OC)cc1)C2` (centres undefined): “inactive”. The same measure for `Cc1cc(Br)ccc1NC(=O)c1sc2ncn(CC(=O)N3CCN(c4ccccn4)CC3)c(=O)c2c1C`: “inactive”; for `COC(=O)c1cc(NC(=O)c2cc(C(C)(C)C)nn2Cc2cccc(C)c2)ccc1N1CCOCC1`: 16.4 µM (active); for `CCN(C(=O)CSc1nnnn1-c1ccc(OC)cc1)C1CCS(=O)(=O)C1` (centres undefined): “inactive”. As for `CCCC(CNC(=O)COC(=O)C1=NNC(=O)CC1)c1ccc(Cl)cc1Cl` (centres undefined), the Potency entry was “inactive”. `COC(=O)COc1ccc(S(=O)(=O)N2CCOCC2)cc1`: the Potency entry was “inactive”. Consider `CC1CCC(NS(=O)(=O)c2ccc3c(c2)CC(=O)N3)CC1` (centres undefined), for which the Potency result was “inactive”. For the molecule `CCOCCCN(C)C1CCN(C(=O)c2oc3ccccc3c2NC(=O)Cc2cccc([N+](=O)[O-])c2)CC1`, the Potency result was “inactive”. The same measure for `O=S(=O)(c1ccc(F)cc1)N1CCN=C1SCc1cccc(F)c1`: “inactive”; for `O=C(c1cn(-c2ccccc2)nc1-c1cc2ccccc2oc1=O)N1CCOCC1`: 7.3 µM (active); for `O=C(CCN1C(=O)c2ccccc2C1=O)Nc1ccncc1`: “inactive”. The same measure for `COc1ccc(CCNC(=O)COC(=O)c2cnc(Cl)c(Cl)c2)cc1`: “inactive”. As for `Cc1ccc(S(=O)(=O)Nc2nc(CN3CCOCC3)nc3sc(C)c(C)c23)cc1`, the entry is “inactive”; as for `COc1cccc(CN(C)CC(O)COC(c2ccccc2)c2ccccc2C)c1` (centres undefined), “inactive”.

For the molecule `CCCc1cc(=O)[nH]c(SCC(=O)Nc2ccc(C(=O)Nc3ccccc3OC)cc2)n1`, the Potency entry was “inactive”. The same measure for `CS(=O)(=O)c1ccc(Cl)c(NC(=O)COC(=O)c2cccc(S(=O)(=O)N3CCCC3)c2)c1`: “inactive”. As to `Cc1ccccc1C(=O)N1CCC(C(=O)Nc2ccc(S(=O)(=O)N(C)C(C)C)cc2)CC1`, the Potency was 16.4 µM (active).

Consider `Cc1noc(C)c1S(=O)(=O)N(C)C[C@H]1Oc2ccc(NC(=O)C3CCCCC3)cc2C(=O)N([C@H](C)CO)C[C@@H]1C`, for which the Potency result was “inactive”.

Take `CCOc1ccc(CN2CCCN(C)CC2)cc1`: the Potency entry was “inactive”.

For `Cc1nc2sc(C(=O)c3ccccc3)c(N)c2c2c1CCCC2`, the Potency entry was “inactive”. The same measure for `COc1ccc(NC(=O)N2CCCC(c3nc(-c4ccc(F)cc4)no3)C2)cc1` (centres undefined): “inactive”; for `CCc1ccc(OCC2c3cc(OC)c(OC)cc3CCN2C(C)=O)cc1` (centres undefined): 6.51 µM (active); for `COc1ccc(NC(=O)CN(C)CC(=O)Nc2cccc(C(F)(F)F)c2)cc1`: “inactive”. `CN(C)CCCNC(=O)c1ccc2[nH]c3ccccc3c2c1`: the Potency entry was “inactive”.

In the case of `COc1ccccc1CNC(=O)[C@@H]1CCCN1C(=O)[C@@H]1Cc2ccccc2CN1C(=O)OC(C)(C)C`, the Potency result was “inactive”. For the molecule `CCOc1ccc(NS(=O)(=O)c2ccc(C(=O)NCC(c3ccccc3OC)N3CCCC3)cc2)cc1` (centres undefined), the Potency result is “inactive”. In the case of `COc1cccc(CN(C)C(=O)CC23CC4CC(CC(C4)C2)C3)c1OC`, the Potency entry is “inactive”. The same measure for `Cc1noc(/C=C/N(C)C)c1S(=O)(=O)N1CCCC(C(=O)NCc2ccco2)C1` (centres undefined): “inactive”; for `N#CC1=C(SCc2ccc(C#N)cc2)N=C(N)C(c2nc(-c3ccccc3)cs2)C12CCCCC2` (centres undefined): “inactive”. Take `COc1ccc(OC)c(Nc2nc3ccccc3n3cnnc23)c1`: the Potency is 14.6 µM (active). As for `CNS(=O)(=O)c1ccc(C(=O)NCC(=O)NCCc2ccc3c(c2)OCCO3)cc1`, the entry is “inactive”.

With `CC(Cc1ccccc1)C(=O)N(C)Cc1ccccc1` (centres undefined), the Potency result was “inactive”. The same measure for `COc1ccc(C(C(=O)NCC2CCCO2)N(C(=O)Cn2nnc3ccccc32)c2ccc(NC(C)=O)cc2)cc1OC` (centres undefined): “inactive”. For `COc1ccccc1N(CCOc1ccccc1)S(=O)(=O)c1ccccc1`, the Potency entry was “inactive”. As for `O=C(c1cc2ccccc2o1)N1CCN(Cc2ccccc2)CC1`, the entry is “inactive”; as for `Cc1cccc(C(=O)NCC(=O)OCC(=O)N2CC3(C)CC2CC(C)(C)C3)c1` (centres undefined), “inactive”; as for `O=C(CSc1c2c(nc3ccc(Cl)cc13)CCCC2)NCc1ccco1`, “inactive”. As to `CCOc1cccc(/C=N/NC(=S)NCCN2CCOCC2)c1O`, the Potency was 13 µM (active).

In the case of `O=C(CSc1nc2ccccc2s1)Nc1ccc(C(=O)O)cc1`, the Potency result is “inactive”. As for `CCn1cc(C(=O)NCCO)c(=O)c2cc(F)c(N3CCN(C)CC3)cc21`, the entry is “inactive”; as for `Cc1ccccc1NC(=O)Nc1ccccc1N1CCCCC1`, 18.3 µM (active); as for `CCCCC[C@@H]1C=C(C(=O)O)[C@H](c2ccc(C#N)cc2)N1S(=O)(=O)c1ccc(C)cc1`, “inactive”. As for `Cc1cc(C)c(C)c(S(=O)(=O)N2CCN(C(=O)c3ccc4c(=O)n5c(nc4c3)CCC5)CC2)c1C`, the entry is “inactive”; as for `COc1ccccc1NC(=O)CSc1nnc(CNC(=O)c2ccccc2F)o1`, “inactive”.

On to `NS(=O)(=O)c1cccc(NC(=O)CSc2nc3ccccc3n2-c2ccccc2)c1`, for which the Potency is 9.2 µM (active). For the molecule `COc1cc(C(=O)NCc2nnc(SCC(=O)c3ccc(Cl)cc3)o2)cc(OC)c1OC`, the Potency entry was “inactive”.

With `COc1ccc(C(=O)N2CCCCC2C(=O)Nc2ccc(-n3nc(C)cc3C)cc2)o1` (centres undefined), the Potency entry is “inactive”. As for `COc1ccc(S(=O)(=O)N2CCCCC2)cc1NC(=O)COc1ccccc1`, the entry is “inactive”; as for `O=C(COC(=O)c1cc[n+]([O-])cc1)Nc1ccc(Cl)c(C(F)(F)F)c1`, “inactive”.
